From PubChem BioAssay AID2810 (NMMLSC, 2010) come the findings set out here.

The nature of this experiment: modulators of CD8 T cell-vesicle binding, confirmation, cherry-picked primary hits, two concentrations (AID 2810).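 As to all read-outs here: lower values mean blocking of vesicle binding.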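 As to percent response (vesicle binding): ratio of mean FL2 vesicle stain of CD8+ cells to that row's control.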 Particulars: 2C CD8+ T cell-vesicle binding, flow cytometry; for double positive events: CD8+/vesicle+ events.
Setting [1] is: at 15.4 µM, stronger effect = lower value.

In all, about 1,200 compounds went through this assay and about 65 (5%) were called active.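 The calls were made as follows: active = at either tested dose, response and 90th-percentile vesicle-stain brightness of CD8 cells under set limits and under 9% cells vesicle-bound; inactive = the rest.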 The entries come from a sample that favours actives as a whole.

With `CCC(=O)NC(NC(=S)Nc1c(C)n(C)n(-c2ccccc2)c1=O)C(Cl)(Cl)Cl` (configuration not stated), the double positive events is, setting by setting: (at 7.7 µM) 16.1%; under setting [1], 13.9%. Also, the percent response (vesicle binding) is, setting by setting: under setting [1], 129% (inactive); (response, at 7.7 µM) 201%.

Consider `COc1ccc(C(=O)OCC(=O)NC(=O)NC2CCCC2)c(O)c1`, for which the double positive events (at 7.7 µM) turned out to be 13.7% and the double positive events under setting [1] amounted to 9.4%. Besides, the percent response (vesicle binding) under setting [1] was 148% (inactive) and the percent response (vesicle binding) (response, at 7.7 µM) was 254%.

For the molecule `O=C(Cc1cccc(NC(=O)C2CCCN(C(=O)C3CC3)C2)c1)Nc1cccc(C(=O)N2CCCC2)c1` (configuration not stated), the double positive events by setting is: (at 7.7 µM) 25%; under setting [1], 13.2%. The percent response (vesicle binding) under setting [1] was 338% (inactive) and the percent response (vesicle binding) (response, at 7.7 µM) turned out to be 438%.

As to `CC(=O)c1ccc(-c2csc(N3CCC(C(N)=O)CC3)n2)cc1`, the double positive events came out at 15.1% (at 7.7 µM) and 4.6% under setting [1]. Also, the percent response (vesicle binding) is 28.3% (active) under setting [1] and 132% (response, at 7.7 µM).

Consider `Cc1c(NS(=O)(=O)CC23CCC(CC2=O)C3(C)C)c(=O)n(-c2ccccc2)n1C` (configuration not stated), for which the double positive events reads like this: (at 7.7 µM) 14.2%; under setting [1], 1.9%. In addition, the percent response (vesicle binding) is, setting by setting: under setting [1], 37.7% (active); (response, at 7.7 µM) 260%.

Turning to `O=C(OCCOc1cccc(Cl)c1)c1ccc(F)c(S(=O)(=O)N2CCOCC2)c1`, the double positive events reads like this: (at 7.7 µM) 24.5%; under setting [1], 0.7%. In addition, the percent response (vesicle binding) under setting [1] was 42.7% (active) and the percent response (vesicle binding) (response, at 7.7 µM) was 333%.

Turning to `O=C(c1c[nH]c2ccccc12)N1CCN(Cc2ccccc2)CC1`, the double positive events came out at 13.7% (at 7.7 µM) and 10.6% under setting [1]. The percent response (vesicle binding) is 47.9% (inactive) under setting [1] and 181% (response, at 7.7 µM).

On to `O=C(COc1ccccc1)Nc1cc(S(=O)(=O)N2CCOCC2)ccc1N1CCCC1`, for which the double positive events is, setting by setting: (at 7.7 µM) 28.3%; under setting [1], 4.1%. In addition, the percent response (vesicle binding) was 138% (inactive) under setting [1] and 164% (response, at 7.7 µM).

With `COc1ccc(Cl)cc1NC(=O)/C=C/C(=O)O`, the double positive events (at 7.7 µM) worked out at 13.3% and the double positive events under setting [1] came out at 24.2%. For the same molecule, the percent response (vesicle binding) under setting [1] is 251% (inactive) and the percent response (vesicle binding) (response, at 7.7 µM) turned out to be 192%.

Consider `CC(=O)c1ccc(OCc2cc(C(=O)N3CCCCC3c3cccnc3)no2)cc1` (configuration not stated), for which the double positive events reads like this: (at 7.7 µM) 18.2%; under setting [1], 21.2%. For the same molecule, the percent response (vesicle binding) runs as follows: under setting [1], 171% (inactive); (response, at 7.7 µM) 229%.

The molecule `Cc1c(C(=O)N(C)Cc2ccccc2)oc2ccc(S(=O)(=O)N3CCCC3)cc12` returned a double positive events (at 7.7 µM) of 25.6% and a double positive events under setting [1] of 12.7%. The percent response (vesicle binding) was 191% (inactive) under setting [1] and 229% (response, at 7.7 µM).

As to `Cc1ccc(C(=O)NCc2ccco2)o1`, the double positive events amounted to 10.5% (at 7.7 µM) and 20.1% under setting [1]. The percent response (vesicle binding) under setting [1] was 586% (inactive) and the percent response (vesicle binding) (response, at 7.7 µM) was found to be 368%.

On to `CCOc1ccc(CCNC(=O)CCc2nnc3ccc(N4CCCC4)nn23)cc1OCC`, for which the double positive events turned out to be 6.3% (at 7.7 µM) and 20% under setting [1]. Also, the percent response (vesicle binding) is 239% (inactive) under setting [1] and 150% (response, at 7.7 µM).

As to `CCCCNC(=O)c1cnc2n(c1=O)CCS2`, the double positive events was determined as 38.7% (at 7.7 µM) and 14.7% under setting [1]. The percent response (vesicle binding) under setting [1] was 184% (inactive) and the percent response (vesicle binding) (response, at 7.7 µM) is 399%.

Take `CC1c2ccsc2CCN1C(=O)NC(=O)c1ccc(Cl)cc1` (configuration not stated): the double positive events came out at 20.6% (at 7.7 µM) and 18.4% under setting [1]. For the same molecule, the percent response (vesicle binding) is 185% (inactive) under setting [1] and 486% (response, at 7.7 µM).

Regarding `Cc1c2cccn2cc[n+]1C`, the double positive events is, setting by setting: (at 7.7 µM) 16.6%; under setting [1], 4.4%. The percent response (vesicle binding) by setting is: under setting [1], 29.6% (active); (response, at 7.7 µM) 159%.

On to `CC(C)(C)NC(=O)CON=C1c2ccccc2-c2ccccc21`, for which the double positive events (at 7.7 µM) amounted to 8.8% and the double positive events under setting [1] came to 30.6%. Besides, the percent response (vesicle binding) runs as follows: under setting [1], 361% (inactive); (response, at 7.7 µM) 203%.

Turning to `CC(C)(C)NC(=O)COc1ccc(CNCc2ccccn2)cc1`, the double positive events (at 7.7 µM) was 21.6% and the double positive events under setting [1] turned out to be 5.1%. The percent response (vesicle binding) reads like this: under setting [1], 32.8% (active); (response, at 7.7 µM) 227%.

`CCOC(=O)C1CCN(C(=O)c2cccc(S(=O)(=O)NCc3ccccc3)c2)CC1`: the double positive events runs as follows: (at 7.7 µM) 16.4%; under setting [1], 18.8%. For the same molecule, the percent response (vesicle binding) by setting is: under setting [1], 420% (inactive); (response, at 7.7 µM) 128%.

As for `COc1ccccc1NC(=O)Cn1cnc2sc(C)c(S(=O)(=O)N3CCCCC3)c2c1=O`, the double positive events worked out at 11.3% (at 7.7 µM) and 5.5% under setting [1]. The percent response (vesicle binding) under setting [1] is 109% (inactive) and the percent response (vesicle binding) (response, at 7.7 µM) amounted to 197%.

On to `CCOc1ccccc1NC(=O)C(OC(=O)c1ccccc1O)c1ccccc1` (configuration not stated), for which the double positive events runs as follows: (at 7.7 µM) 6.9%; under setting [1], 21.5%. Moreover, the percent response (vesicle binding) is 190% (inactive) under setting [1] and 189% (response, at 7.7 µM).

Regarding `COc1ccccc1NS(=O)(=O)c1cc(NC(=O)CNC(=O)c2cc(C)cc(C)c2)ccc1C`, the double positive events by setting is: (at 7.7 µM) 21%; under setting [1], 0.9%. Moreover, the percent response (vesicle binding) is, setting by setting: under setting [1], 39.6% (active); (response, at 7.7 µM) 218%.

Consider `O=S(=O)(NN=C1CCCCCCC1)c1ccc(Br)cc1`, for which the double positive events came out at 13.7% (at 7.7 µM) and 7.3% under setting [1]. For the same molecule, the percent response (vesicle binding) under setting [1] is 144% (inactive) and the percent response (vesicle binding) (response, at 7.7 µM) came out at 120%.

Regarding `O=C(Nc1nc2ccccc2[nH]1)c1ccccc1[N+](=O)[O-]`, the double positive events is 21% (at 7.7 µM) and 27.8% under setting [1]. Besides, the percent response (vesicle binding) is 316% (inactive) under setting [1] and 383% (response, at 7.7 µM).

In the case of `CCCc1cc(=O)[nH]c(SCC(=O)N2c3ccccc3CC2C)n1` (configuration not stated), the double positive events was 26.4% (at 7.7 µM) and 4.8% under setting [1]. Moreover, the percent response (vesicle binding) is 139% (inactive) under setting [1] and 285% (response, at 7.7 µM).

`O=C(NCC1CCCCC1)c1ccc(Cl)c(S(=O)(=O)N2CCOCC2)c1` displayed a double positive events (at 7.7 µM) of 9.2% and a double positive events under setting [1] of 22.8%. Moreover, the percent response (vesicle binding) is 342% (inactive) under setting [1] and 135% (response, at 7.7 µM).

The molecule `COc1ccc(C(=O)CSc2nnc(CNC(=O)c3ccc(OC)c(OC)c3)n2C)cc1` registered a double positive events (at 7.7 µM) of 7.6% and a double positive events under setting [1] of 15.6%. Further, the percent response (vesicle binding) runs as follows: under setting [1], 136% (inactive); (response, at 7.7 µM) 300%.

`O=C(CSCCO)N1CCc2ccccc21`: the double positive events came to 9.8% (at 7.7 µM) and 26% under setting [1]. Also, the percent response (vesicle binding) reads like this: under setting [1], 310% (inactive); (response, at 7.7 µM) 415%.

Turning to `Cc1cc(C)c(C(=O)N2CCCC(N3CCN(c4ccc(F)cc4)CC3)C2)o1` (configuration not stated), the double positive events (at 7.7 µM) was 39.2% and the double positive events under setting [1] was 14.9%. For the same molecule, the percent response (vesicle binding) is, setting by setting: under setting [1], 236% (inactive); (response, at 7.7 µM) 688%.

For the molecule `CCn1c(=O)cc(SCC(=O)N(C)Cc2ccccc2)c2ccccc21`, the double positive events by setting is: (at 7.7 µM) 24.8%; under setting [1], 14%. Further, the percent response (vesicle binding) under setting [1] is 193% (inactive) and the percent response (vesicle binding) (response, at 7.7 µM) amounted to 224%.

As to `Cc1cccc(C(=O)OCC(=O)Nc2c(C)n(C)n(-c3ccccc3)c2=O)c1`, the double positive events by setting is: (at 7.7 µM) 11%; under setting [1], 26.9%. For the same molecule, the percent response (vesicle binding) is 392% (inactive) under setting [1] and 320% (response, at 7.7 µM).

Turning to `COc1ccc(S(=O)(=O)N2CCCC2C(=O)Nc2ccc(C(C)=O)cc2)cc1` (configuration not stated), the double positive events by setting is: (at 7.7 µM) 6.8%; under setting [1], 18.3%. Also, the percent response (vesicle binding) is 384% (inactive) under setting [1] and 406% (response, at 7.7 µM).

As to `COc1ccccc1CNC(=O)C1CCC1`, the double positive events (at 7.7 µM) worked out at 33.3% and the double positive events under setting [1] came out at 24.2%. Besides, the percent response (vesicle binding) is 232% (inactive) under setting [1] and 953% (response, at 7.7 µM).
